{"source": "the supplement of paper PMC12636033", "note": "± gives the standard deviation of the averaged measurements. In all, about 33,000 sequences were measured (“E-score (rank enrichment, -0.5 to 0.5)”: median about -0.0075, highest 2% from about 0.23 on). The full list was thinned out, with the highest values kept by preference."}
{"tested_on": "WT Max(13-93) synthetic (M65Nle)", "experiment": "PBM 8-mer E-score (E-score (rank enrichment, -0.5 to 0.5)); higher = stronger preferential binding", "protocol": "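Protein binding microarray (universal PBM chip covering all 10-mers in fixed probe flanks) with chemically synthesized human Max(13-93) bHLH-LZ analogs (not full-length Max) bearing noncanonical residues (hArg, Tha, Aib, Nle at 65) and aromatic Cys staples. Read-out per 8-mer (and its reverse complement): E-score (rank-based enrichment, -0.5 to 0.5) and Z-score of median probe intensity.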"}
{"sequence": "ACAAGTGA", "PBM 8-mer E-score": "0.0895 ± 0.13"}
{"sequence": "TACACATA", "PBM 8-mer E-score": "0.213 ± 0.083"}
{"sequence": "ACACACGG", "PBM 8-mer E-score": "-0.09 ± 0.023"}
{"sequence": "CAGCACCA", "PBM 8-mer E-score": "-0.0907 ± 0.0017"}
{"sequence": "ATATAAAG", "PBM 8-mer E-score": "0.138 ± 0.006"}
{"sequence": "ACATGAAG", "PBM 8-mer E-score": "0.0102 ± 0.026"}
{"sequence": "AAAGTTAG", "PBM 8-mer E-score": "0.127 ± 0.044"}
{"sequence": "ATATAAAC", "PBM 8-mer E-score": "0.249 ± 0.1"}
{"sequence": "CACATGAG", "PBM 8-mer E-score": "0.0368 ± 0.07"}
{"sequence": "AAGATATA", "PBM 8-mer E-score": "0.253 ± 0.046"}
{"sequence": "CCTCGCGA", "PBM 8-mer E-score": "-0.00258 ± 0.05"}
{"sequence": "CACCTGGC", "PBM 8-mer E-score": "0.0136 ± 0.041"}
{"sequence": "CCACGTGA", "PBM 8-mer E-score": "0.4829 ± 0.002"}
{"sequence": "ACATCACA", "PBM 8-mer E-score": "0.237 ± 0.015"}
{"sequence": "ATCATCAA", "PBM 8-mer E-score": "-0.0899 ± 0.0026"}
{"sequence": "GACATGTA", "PBM 8-mer E-score": "0.273 ± 0.035"}
{"sequence": "CCCCTTAG", "PBM 8-mer E-score": "-0.25 ± 0.047"}
{"sequence": "ACGCGCGA", "PBM 8-mer E-score": "0.114 ± 0.066"}
{"sequence": "CGACCCAG", "PBM 8-mer E-score": "-0.168 ± 0.1"}
{"sequence": "CCATGATC", "PBM 8-mer E-score": "-0.0246 ± 0.092"}
{"sequence": "AAAATATA", "PBM 8-mer E-score": "0.254 ± 0.032"}
{"sequence": "AATATATG", "PBM 8-mer E-score": "0.251 ± 0.011"}
{"sequence": "ATGCACGA", "PBM 8-mer E-score": "0.172 ± 0.088"}
{"sequence": "AACATGCA", "PBM 8-mer E-score": "0.202 ± 0.039"}
{"sequence": "ATATGTTA", "PBM 8-mer E-score": "0.284 ± 0.051"}
{"sequence": "GACATGGC", "PBM 8-mer E-score": "0.073 ± 0.098"}
{"sequence": "AGCTCGAT", "PBM 8-mer E-score": "-0.0955 ± 0.12"}
{"sequence": "GGTCGGAA", "PBM 8-mer E-score": "-0.0727 ± 0.14"}
{"sequence": "CACACGCC", "PBM 8-mer E-score": "0.0838 ± 0.085"}
{"sequence": "GGCTATAA", "PBM 8-mer E-score": "-0.0145 ± 0.049"}
{"sequence": "GTGTATTA", "PBM 8-mer E-score": "0.247 ± 0.035"}
{"sequence": "CATGACAA", "PBM 8-mer E-score": "0.196 ± 0.036"}
{"sequence": "CCCATTAA", "PBM 8-mer E-score": "0.0514 ± 0.069"}
{"sequence": "GCTAAACC", "PBM 8-mer E-score": "-0.212 ± 0.15"}
{"sequence": "CGTATACG", "PBM 8-mer E-score": "0.241 ± 0.024"}
{"sequence": "CATATAAA", "PBM 8-mer E-score": "0.295 ± 0.098"}
{"sequence": "CACGGTCG", "PBM 8-mer E-score": "-0.27 ± 0.0093"}
{"sequence": "AGGAGGTA", "PBM 8-mer E-score": "-0.168 ± 0.047"}
{"sequence": "CGACTTAG", "PBM 8-mer E-score": "-0.0474 ± 0.049"}
{"sequence": "CTGTGATA", "PBM 8-mer E-score": "-0.0471 ± 0.032"}
{"sequence": "CCTTCTCA", "PBM 8-mer E-score": "0.0588 ± 0.1"}
{"sequence": "GTTCAGCA", "PBM 8-mer E-score": "0.0207 ± 0.087"}
{"sequence": "GAGCTTGA", "PBM 8-mer E-score": "-0.165 ± 0.014"}
{"sequence": "CTGCCAAG", "PBM 8-mer E-score": "-0.0342 ± 0.067"}
{"sequence": "GTCGCATA", "PBM 8-mer E-score": "0.127 ± 0.004"}
{"sequence": "CTATATGC", "PBM 8-mer E-score": "0.168 ± 0.083"}
{"sequence": "GTACTAAA", "PBM 8-mer E-score": "0.0526 ± 0.051"}
{"sequence": "AAGACGAC", "PBM 8-mer E-score": "0.0772 ± 0.12"}
{"sequence": "GCTGCGAC", "PBM 8-mer E-score": "-0.219 ± 0.069"}
{"sequence": "CATGCTCA", "PBM 8-mer E-score": "0.281 ± 0.034"}
{"sequence": "CGCTAAGC", "PBM 8-mer E-score": "-0.187 ± 0.092"}
{"sequence": "GCTTTTAA", "PBM 8-mer E-score": "-0.0112 ± 0.043"}
{"sequence": "GCCCCGTA", "PBM 8-mer E-score": "-0.0782 ± 0.17"}
{"sequence": "CCTACAGA", "PBM 8-mer E-score": "-0.0418 ± 0.11"}
{"sequence": "CCAGTGAA", "PBM 8-mer E-score": "-0.0413 ± 0.11"}
{"sequence": "GAGTGGTA", "PBM 8-mer E-score": "-0.108 ± 0.011"}
{"sequence": "ATAATATG", "PBM 8-mer E-score": "0.2169 ± 0.00097"}
{"sequence": "AAGGTGAC", "PBM 8-mer E-score": "-0.1212 ± 0.00044"}
{"sequence": "AACGCTCG", "PBM 8-mer E-score": "-0.131 ± 0.017"}
{"sequence": "CGTGTGCC", "PBM 8-mer E-score": "0.146 ± 0.14"}
{"sequence": "ATATTAGG", "PBM 8-mer E-score": "0.244 ± 0.036"}
{"sequence": "AGCATGCC", "PBM 8-mer E-score": "0.12 ± 0.022"}
{"sequence": "AATCTGTC", "PBM 8-mer E-score": "0.0805 ± 0.0072"}
{"sequence": "AGCGACAT", "PBM 8-mer E-score": "0.113 ± 0.056"}
{"sequence": "ATAATTAA", "PBM 8-mer E-score": "0.22 ± 0.13"}
{"sequence": "ATAAAGTA", "PBM 8-mer E-score": "0.18 ± 0.043"}
{"sequence": "ATATACAC", "PBM 8-mer E-score": "0.161 ± 0.055"}
{"sequence": "TAAGATAA", "PBM 8-mer E-score": "0.018 ± 0.049"}
{"sequence": "CAACCACG", "PBM 8-mer E-score": "0.301 ± 0.041"}
{"sequence": "ACCATATC", "PBM 8-mer E-score": "0.0455 ± 0.019"}
{"sequence": "CACCACTA", "PBM 8-mer E-score": "0.129 ± 0.17"}
{"sequence": "CACATAAC", "PBM 8-mer E-score": "0.108 ± 0.067"}
{"sequence": "AGCGGAGG", "PBM 8-mer E-score": "-0.124 ± 0.11"}
{"sequence": "ACACATGA", "PBM 8-mer E-score": "0.186 ± 0.036"}
{"sequence": "AATTAGTC", "PBM 8-mer E-score": "-0.027 ± 0.071"}
{"sequence": "CCGTGCAG", "PBM 8-mer E-score": "-0.0417 ± 0.026"}
{"sequence": "GTGGACAA", "PBM 8-mer E-score": "0.236 ± 0.0099"}
{"sequence": "GGATGCCC", "PBM 8-mer E-score": "-0.0856 ± 0.021"}
{"sequence": "CTCCTAAC", "PBM 8-mer E-score": "0.24 ± 0.12"}
{"sequence": "AACACGTA", "PBM 8-mer E-score": "0.189 ± 0.04"}
{"sequence": "GCACGGAA", "PBM 8-mer E-score": "-0.00447 ± 0.026"}
{"sequence": "AGCACGCA", "PBM 8-mer E-score": "-5e-06 ± 0.0011"}
{"sequence": "AATTACAA", "PBM 8-mer E-score": "0.251 ± 0.026"}
{"sequence": "CGGCAGAC", "PBM 8-mer E-score": "-0.218 ± 0.039"}
{"sequence": "CCGTGGAG", "PBM 8-mer E-score": "-0.163 ± 0.06"}
{"sequence": "ACAATACA", "PBM 8-mer E-score": "0.106 ± 0.079"}
{"sequence": "ATTGCGTA", "PBM 8-mer E-score": "0.188 ± 0.035"}
{"sequence": "CTTTTCAC", "PBM 8-mer E-score": "0.241 ± 0.17"}
